# Source: the supplement of paper PMC12067093, “Discovery and optimisation of a covalent ligand for TRIM25 and its application to targeted protein ubiquitination” (Chemical Science, 2025)
# Of roughly 21,000 targets only a part is listed; those with the largest changes were picked by preference.
# Compound: Cc1cc(ccc1-c1ccccc1)C(=O)N1CCCN(CC1)C(=O)CCl [compound 10]
# Assay: probe-labelled cysteine peptide fold change vs DMSO (competition) (log2 fold change); higher = less target engagement (more negative = stronger competition)
# Settings: THP-1, incubation time: 4 h
# 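Note: competitive profiling in live THP-1 cells: cysteine peptides tagged with an iodoacetamide desthiobiotin (IA-DTB) probe, intensity after compound treatment relative to DMSO-treated cells.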
# UniProt P98172, sequence (P98172 whole entry): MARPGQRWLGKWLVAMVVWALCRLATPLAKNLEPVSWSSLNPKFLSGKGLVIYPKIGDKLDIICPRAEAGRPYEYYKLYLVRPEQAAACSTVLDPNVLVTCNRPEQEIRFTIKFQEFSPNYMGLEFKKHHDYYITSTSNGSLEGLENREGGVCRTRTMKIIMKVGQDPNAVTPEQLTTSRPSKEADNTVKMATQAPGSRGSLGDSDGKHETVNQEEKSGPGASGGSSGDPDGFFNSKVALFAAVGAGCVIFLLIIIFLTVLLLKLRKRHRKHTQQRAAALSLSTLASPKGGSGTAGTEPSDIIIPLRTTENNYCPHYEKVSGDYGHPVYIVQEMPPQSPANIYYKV
# UniProt Q96E09, sequence (Q96E09 whole entry): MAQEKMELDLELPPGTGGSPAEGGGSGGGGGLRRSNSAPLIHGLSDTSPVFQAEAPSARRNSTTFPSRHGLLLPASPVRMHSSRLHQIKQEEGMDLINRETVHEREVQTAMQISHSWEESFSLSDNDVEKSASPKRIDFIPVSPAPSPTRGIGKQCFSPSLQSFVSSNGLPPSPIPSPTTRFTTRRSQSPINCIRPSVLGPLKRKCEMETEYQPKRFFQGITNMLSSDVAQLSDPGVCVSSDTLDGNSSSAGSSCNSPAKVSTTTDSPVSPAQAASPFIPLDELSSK
# UniProt Q17RN3, sequence (Q17RN3 whole entry, looked up): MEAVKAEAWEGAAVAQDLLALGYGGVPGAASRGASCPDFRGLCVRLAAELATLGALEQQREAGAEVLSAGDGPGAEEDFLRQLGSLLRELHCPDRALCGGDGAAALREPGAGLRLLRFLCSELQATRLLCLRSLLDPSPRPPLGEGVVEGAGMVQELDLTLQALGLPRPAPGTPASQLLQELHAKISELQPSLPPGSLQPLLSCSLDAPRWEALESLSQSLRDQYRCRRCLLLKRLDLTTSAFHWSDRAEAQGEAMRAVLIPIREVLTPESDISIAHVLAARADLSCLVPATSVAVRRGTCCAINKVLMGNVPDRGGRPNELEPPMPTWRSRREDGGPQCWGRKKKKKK
# UniProt Q9NWS6, sequence (Q9NWS6 whole entry, looked up): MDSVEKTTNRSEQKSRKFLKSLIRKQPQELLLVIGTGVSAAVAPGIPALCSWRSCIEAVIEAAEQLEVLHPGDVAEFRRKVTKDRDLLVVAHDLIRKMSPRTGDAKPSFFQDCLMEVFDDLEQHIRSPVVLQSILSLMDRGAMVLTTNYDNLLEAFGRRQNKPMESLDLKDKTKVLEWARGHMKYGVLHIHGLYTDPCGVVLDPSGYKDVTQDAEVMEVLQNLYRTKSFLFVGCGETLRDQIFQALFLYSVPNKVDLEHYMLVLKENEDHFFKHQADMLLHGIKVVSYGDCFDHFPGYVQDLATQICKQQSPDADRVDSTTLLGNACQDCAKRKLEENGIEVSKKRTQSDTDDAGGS
# UniProt Q96DZ1, sequence (Q96DZ1 whole entry, looked up): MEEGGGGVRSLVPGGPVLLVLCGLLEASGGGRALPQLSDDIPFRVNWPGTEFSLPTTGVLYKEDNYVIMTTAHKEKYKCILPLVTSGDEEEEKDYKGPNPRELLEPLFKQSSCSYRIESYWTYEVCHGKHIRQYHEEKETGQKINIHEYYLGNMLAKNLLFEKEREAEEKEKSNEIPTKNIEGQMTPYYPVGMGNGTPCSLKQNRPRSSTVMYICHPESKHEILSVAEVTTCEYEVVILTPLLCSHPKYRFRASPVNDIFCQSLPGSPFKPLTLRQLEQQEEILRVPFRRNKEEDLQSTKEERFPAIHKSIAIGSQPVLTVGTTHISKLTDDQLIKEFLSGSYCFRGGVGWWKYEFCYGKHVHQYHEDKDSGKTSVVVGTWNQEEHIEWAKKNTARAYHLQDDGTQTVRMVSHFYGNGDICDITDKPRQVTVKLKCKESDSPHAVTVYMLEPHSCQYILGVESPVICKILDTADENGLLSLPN
# UniProt O94868, sequence (O94868 whole entry, looked up): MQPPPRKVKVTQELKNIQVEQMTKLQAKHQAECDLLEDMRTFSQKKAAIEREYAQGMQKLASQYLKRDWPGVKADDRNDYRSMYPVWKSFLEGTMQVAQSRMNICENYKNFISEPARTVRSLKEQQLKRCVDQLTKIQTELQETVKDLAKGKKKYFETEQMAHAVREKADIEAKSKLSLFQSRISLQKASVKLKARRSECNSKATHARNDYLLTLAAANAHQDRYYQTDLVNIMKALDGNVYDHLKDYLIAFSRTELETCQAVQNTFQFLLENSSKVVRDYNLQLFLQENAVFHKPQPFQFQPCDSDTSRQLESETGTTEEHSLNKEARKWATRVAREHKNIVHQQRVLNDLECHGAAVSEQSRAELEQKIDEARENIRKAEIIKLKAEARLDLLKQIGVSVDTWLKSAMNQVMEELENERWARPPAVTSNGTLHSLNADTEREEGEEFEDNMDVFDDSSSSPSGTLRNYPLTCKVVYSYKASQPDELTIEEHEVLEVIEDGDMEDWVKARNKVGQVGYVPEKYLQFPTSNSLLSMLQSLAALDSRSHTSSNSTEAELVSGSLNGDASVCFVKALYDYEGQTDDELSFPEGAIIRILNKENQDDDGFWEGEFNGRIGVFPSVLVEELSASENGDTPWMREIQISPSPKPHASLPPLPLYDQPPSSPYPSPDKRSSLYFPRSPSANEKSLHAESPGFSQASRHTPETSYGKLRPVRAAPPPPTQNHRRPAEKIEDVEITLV
# UniProt Q15717, sequence (Q15717 whole entry, looked up): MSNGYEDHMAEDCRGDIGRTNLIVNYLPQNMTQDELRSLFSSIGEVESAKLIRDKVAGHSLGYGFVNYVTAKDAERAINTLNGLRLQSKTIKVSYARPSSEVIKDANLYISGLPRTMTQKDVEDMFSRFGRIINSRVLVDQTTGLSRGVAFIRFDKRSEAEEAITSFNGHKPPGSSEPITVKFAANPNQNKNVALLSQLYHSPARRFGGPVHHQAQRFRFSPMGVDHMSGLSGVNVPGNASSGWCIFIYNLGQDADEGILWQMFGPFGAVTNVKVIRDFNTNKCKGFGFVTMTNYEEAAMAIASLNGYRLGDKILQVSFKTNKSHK
# UniProt Q05639, sequence (Q05639 whole entry, looked up): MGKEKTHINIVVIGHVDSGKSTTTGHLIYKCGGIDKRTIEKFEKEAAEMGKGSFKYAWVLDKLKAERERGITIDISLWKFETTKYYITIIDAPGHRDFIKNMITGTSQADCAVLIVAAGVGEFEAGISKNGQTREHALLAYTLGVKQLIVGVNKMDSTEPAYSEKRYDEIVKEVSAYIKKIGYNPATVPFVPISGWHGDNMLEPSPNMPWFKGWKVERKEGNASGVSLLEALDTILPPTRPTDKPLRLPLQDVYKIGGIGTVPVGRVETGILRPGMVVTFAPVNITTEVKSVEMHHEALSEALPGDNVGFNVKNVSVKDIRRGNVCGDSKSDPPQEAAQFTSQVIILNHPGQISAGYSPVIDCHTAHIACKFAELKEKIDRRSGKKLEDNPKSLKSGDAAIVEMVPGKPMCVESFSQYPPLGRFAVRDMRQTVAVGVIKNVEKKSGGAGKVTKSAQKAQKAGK
# UniProt Q8NEZ5, sequence (Q8NEZ5 whole entry, looked up): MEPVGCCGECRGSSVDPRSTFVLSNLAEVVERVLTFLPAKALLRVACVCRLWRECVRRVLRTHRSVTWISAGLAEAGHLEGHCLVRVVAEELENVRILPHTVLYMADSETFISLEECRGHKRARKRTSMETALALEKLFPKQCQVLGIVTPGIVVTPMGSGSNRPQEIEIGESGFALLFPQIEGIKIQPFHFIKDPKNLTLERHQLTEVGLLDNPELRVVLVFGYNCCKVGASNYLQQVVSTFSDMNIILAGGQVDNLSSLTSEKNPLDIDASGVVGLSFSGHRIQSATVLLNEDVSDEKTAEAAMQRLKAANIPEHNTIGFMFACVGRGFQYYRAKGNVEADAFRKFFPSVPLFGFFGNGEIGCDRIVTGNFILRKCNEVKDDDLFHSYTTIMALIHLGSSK
# UniProt Q9H2P9, sequence (Q9H2P9 whole entry, looked up): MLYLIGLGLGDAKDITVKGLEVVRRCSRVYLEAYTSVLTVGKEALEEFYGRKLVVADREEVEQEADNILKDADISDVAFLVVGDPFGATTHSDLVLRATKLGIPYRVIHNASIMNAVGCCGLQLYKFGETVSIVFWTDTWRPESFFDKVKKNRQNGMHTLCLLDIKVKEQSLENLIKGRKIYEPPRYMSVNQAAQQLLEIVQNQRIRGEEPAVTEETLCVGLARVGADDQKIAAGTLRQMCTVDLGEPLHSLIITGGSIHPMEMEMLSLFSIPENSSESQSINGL
# UniProt Q5JSP0, sequence (Q5JSP0 whole entry, looked up): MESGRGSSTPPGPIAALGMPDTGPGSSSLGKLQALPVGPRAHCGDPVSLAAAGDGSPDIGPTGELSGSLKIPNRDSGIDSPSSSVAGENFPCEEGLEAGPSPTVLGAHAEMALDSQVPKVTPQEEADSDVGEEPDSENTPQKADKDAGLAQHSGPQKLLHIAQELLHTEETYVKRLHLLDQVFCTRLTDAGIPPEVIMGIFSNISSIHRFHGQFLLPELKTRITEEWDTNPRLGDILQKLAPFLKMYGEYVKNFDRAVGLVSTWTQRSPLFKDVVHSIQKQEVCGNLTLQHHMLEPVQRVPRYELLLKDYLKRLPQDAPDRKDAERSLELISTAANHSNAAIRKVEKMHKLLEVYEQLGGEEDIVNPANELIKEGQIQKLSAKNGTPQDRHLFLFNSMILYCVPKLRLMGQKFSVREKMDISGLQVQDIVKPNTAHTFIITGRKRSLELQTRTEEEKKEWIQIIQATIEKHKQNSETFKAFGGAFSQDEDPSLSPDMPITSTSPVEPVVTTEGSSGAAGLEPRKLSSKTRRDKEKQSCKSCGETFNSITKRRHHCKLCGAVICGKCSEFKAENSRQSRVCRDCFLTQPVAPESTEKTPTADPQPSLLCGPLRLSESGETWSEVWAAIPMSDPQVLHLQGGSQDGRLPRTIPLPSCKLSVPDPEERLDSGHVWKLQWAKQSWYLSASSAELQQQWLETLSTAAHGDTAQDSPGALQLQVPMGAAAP
Target,probe-labelled cysteine peptide fold change (10 µM),probe-labelled cysteine peptide fold change (50 µM)
DSTN_P60981_12_ASGVQVADEVCR (UniProt P60981),0.0942,0.212
EIF2S1_P05198_98_VSPEEAIKCEDK (UniProt P05198),-0.267,-1.12
EFNB1_P98172_89+101_LYLVRPEQAAACSTVLDPNVLVTCNRPEQEIR (UniProt P98172),-0.388,-0.49
EHMT1_Q9H9B1_1111_LLPEFNMAEPPLIFECNHACSCWR (UniProt Q9H9B1),0.0188,-0.282
ELP1_O95163_23_DIQGPGNPQCFSLR (UniProt O95163),0.145,-0.213
FGD3_Q5JSP0_184_LHLLDQVFCTR (UniProt Q5JSP0),0.0176,0.345
ELP4_Q96EB1_412_LGPGCGMMAGGK (UniProt Q96EB1),-0.372,-1.07
ELOVL5_Q9NYP7_61_NKQPFSCR (UniProt Q9NYP7),-0.567,-1.94
FAM208A_Q9UK61_318_HVCPYAVVSFTYK (UniProt Q9UK61),-0.201,-0.698
ERCC5_P28715_550_NETHAEVLEQQNELCPYESK (UniProt P28715),-0.452,-0.364
ELAVL1_Q15717_13_SNGYEDHMAEDCR (UniProt Q15717),0.863,1.62
DPH7_Q9BTV6_33_HLLACGTYQLR (UniProt Q9BTV6),0.0319,0.078
FAM98C_Q17RN3_340_REDGGPQCWGR (UniProt Q17RN3),-0.342,-1.05
FAM118A_Q9NWS6_113_TGDAKPSFFQDCLMEVFDDLEQHIR (UniProt Q9NWS6),0.174,-0.519
FBXO22_Q8NEZ5_7_MEPVGCCGECR (UniProt Q8NEZ5),-0.235,1.31
ETHE1_O95571_170_TDFQQGCAK (UniProt O95571),-0.118,-1.3
EDC4_Q6P2E9_976_LCTQLEGLQSTVTGHVER (UniProt Q6P2E9),-0.0211,0.299
FAM102B_Q5T8I3_254_RNTSVGSTSTGVESILEPCDEIEQK (UniProt Q5T8I3),-0.237,0.149
EEF1B2_P24534_191_LQIQCVVEDDK<|>EEF1D_P29692_247_LQIQCVVEDDK (UniProt P29692+P24534),0.179,0.387
EXOSC1_Q9Y3B2_73_ETESQLLPDVGAIVTCK (UniProt Q9Y3B2),-0.0568,0.13
EPRS_P07814_92+105_LSSCDSFTSTINELNHCLSLR (UniProt P07814),0.0532,-0.00186
FDFT1_P37268_6_CLGHPEEFYNLVR (UniProt P37268),-0.238,-0.749
EXOSC6_Q5RKV6_248_LGLEGCQR (UniProt Q5RKV6),-0.00681,0.0231
EPRS_P07814_660_NSKHEELMLGDPCLK (UniProt P07814),-0.334,-1.37

Target,probe-labelled cysteine peptide fold change (10 µM),probe-labelled cysteine peptide fold change (50 µM)
EZH2_Q15910_324_NTETALDNKPCGPQCYQHLEGAK (UniProt Q15910),0.251,-0.196
ELP4_Q96EB1_361_LNNLICDESDVK (UniProt Q96EB1),-0.0288,0.12
EXOSC10_Q01780_555_IAEELPKEPQGIIACCNPVPPLVR (UniProt Q01780),-0.144,-1.17
DOCK10_Q96BY6_1310_TDNCEK (UniProt Q96BY6),-0.105,-0.108
FAM76B_Q5HYJ3_73_PCQYCNIIAAFIGTK (UniProt Q5HYJ3),-0.188,0.0361
DSTN_P60981_163_LGGSLIVAFEGCPV (UniProt P60981),-0.192,-0.173
ERCC3_P19447_342_SGVIVLPCGAGK (UniProt P19447),-0.235,-1.63
EXOSC1_Q9Y3B2_40_HGYIFSSLAGCLMK (UniProt Q9Y3B2),0.118,-0.0583
FCHSD2_O94868_200_SECNSK (UniProt O94868),-0.126,-0.158
EPRS_P07814_1076_KLGVENCYFPMFVSQSALEK (UniProt P07814),0.288,0.373
DYNC1I2_Q13409_331_TTPEYVFHCQSAVMSATFAK (UniProt Q13409),0.091,0.418
DTX3L_Q8TDB6_219_DSCISPSEPETK (UniProt Q8TDB6),-0.446,-0.672
FANCI_Q9NVI1_650_LEACILTQGDK (UniProt Q9NVI1),-0.0611,-0.113
DYNC1H1_Q14204_1888_CYLTMTQALEAR (UniProt Q14204),-0.0386,-0.161
FANCG_O15287_417_AQDALTLCEELLSR (UniProt O15287),0.0123,0.0425
EPRS_P07814_350_IDMSSNNGCMRDPTLYR (UniProt P07814),-0.0274,-0.367
EIF3CL_B5ME19_572_TCAILCHIYHHALHSR<|>EIF3C_Q99613_571_TCAILCHIYHHALHSR (UniProt Q99613+B5ME19),0.0697,-0.279
ERMP1_Q7Z2K6_737_AHCEENAPLCGFPWYLPVHFLIR (UniProt Q7Z2K6),-0.0124,0.222
DSCR3_O14972_219+221_VETCGCAEGYAR (UniProt O14972),-0.345,-2.51
EXOSC2_Q13868_259_MMLYDTSILYCYEASLPHQIK (UniProt Q13868),0.341,0.254
EIF2S3_P41091_96+101_LDDPSCPRPECYR (UniProt P41091),-0.389,-0.339
EXOSC10_Q01780_327_SFLGLTCLMQISTR (UniProt Q01780),0.419,0.333
EEF1A2_Q05639_411_SGDAAIVEMVPGKPMCVESFSQYPPLGR (UniProt Q05639),-0.261,-0.239
FAM120A_Q9NZB2_919_VAAASGHCGAFSGSDSSR (UniProt Q9NZB2),-0.383,-0.344

Target,probe-labelled cysteine peptide fold change (10 µM),probe-labelled cysteine peptide fold change (50 µM)
FDX1_P10109_152+155_LGCQICLTK (UniProt P10109),-0.319,-0.896
ENG_P17813_549_TGTLSCTVALRPK (UniProt P17813),-0.142,-0.0378
EXOSC6_Q5RKV6_117_RAPPGGCEERELALALQEALEPAVR (UniProt Q5RKV6),-0.569,-1.04
EEF1A1_P68104_31_CGGIDKR<|>EEF1A2_Q5VTE0_31_CGGIDKR (UniProt Q5VTE0+P68104),-1.04,-1.79
FBXO30_Q8TB52_90_VAEHLEMCPASVVCCTMEWNR (UniProt Q8TB52),-0.103,-0.0583
DPH5_Q9H2P9_120_VIHNASIMNAVGCCGLQLYK (UniProt Q9H2P9),0.0911,0.264
EEF1A1P5_Q5VTE0_363+370_GNVAGDSKNDPPMEAAGFTAQVIILNHPGQISAGYAPVLDCHMAHIACK (UniProt Q5VTE0),-0.198,-1.24
DUT_P33316-2_3_PCSEETPAISPSK (UniProt P33316),-0.335,-0.042
EFTUD2_Q15029_144+148_TCFVDCLIEQTHPEIR (UniProt Q15029),-0.176,-0.0405
FAM126A_Q9BYI3_401_ETTGESCK (UniProt Q9BYI3),-0.493,-1.16
EML4_Q9HC35_638_LVDEPGHCADFHPSGTVVAIGTHSGR (UniProt Q9HC35),0.109,0.328
FAM208A_Q9UK61_149_ACLVHNELLEK (UniProt Q9UK61),-0.2,-1.18
FAM120B_Q96EK7_547_LEALMCTNPEIK (UniProt Q96EK7),-0.253,0.187
ERLEC1_Q96DZ1_126_IESYWTYEVCHGK (UniProt Q96DZ1),0.192,0.0829
EIF2B1_Q14232_218_IGTNQMAVCAK (UniProt Q14232),-0.148,-0.133
EML2_O95834_110_CLAIHPDMVTIATGQVAGTTK (UniProt O95834),-0.0841,0.0588
EEF1A1_P68104_234_DGNASGTTLLEALDCILPPTRPTDKPLRLPLQDVYK (UniProt P68104),-0.124,-0.435
ERCC4_Q92889_803_ILWCPSPHATAELFEELK (UniProt Q92889),-0.169,0.181
FAM122A_Q96E09_193_SQSPINCIRPSVLGPLK (UniProt Q96E09),-0.132,-0.161
DYNC1H1_Q14204_2712_IQFVGACNPPTDPGRKPLSHR (UniProt Q14204),-0.0552,0.27
EZH2_Q15910_260_ELTEQQLPGALPPECTPNIDGPNAK (UniProt Q15910),-0.164,0.256
EEFSEC_P57772_442_LDADIHTNTCR (UniProt P57772),-0.204,-1.14
EXOSC6_Q5RKV6_117_APPGGCEERELALALQEALEPAVR (UniProt Q5RKV6),-0.5,-1.49
EPS15_P42566_782_IGTPTRPCPLPPGKR (UniProt P42566),-0.367,-1.1
